The results in this text go back to PubChem BioAssay.

Where “and” joins values, the source holds several entries; their conditions need not be identical. Equal values may be shown once. Where a structure was tested more than once in an assay, its records may differ in their call. Calls of active or inactive are those of the source. Cut-off read from the data, not from the text of the source: active = fold change permeability below about 0.7 or above about 1.3; inactive = in between.

This test in a line: modulators of brain endothelial barrier permeability, primary screen, cell-based, FITC-avidin fluorescence, HTS (AID 1963498). Note: test concentration not given here. The settings on record: actives lie on both sides.
For the molecule `OCc1ccc(-c2nn(Cc3ccccc3)c3ccccc23)o1`, the fold change permeability is 2 (active). With `Cn1cc(C2=C(c3ccc(Cl)cc3Cl)C(=O)NC2=O)c2ccccc21`, the fold change permeability is 3.6 (active).

As for `CC(C)(Oc1ccc(CCNC(=O)c2ccc(Cl)cc2)cc1)C(=O)O`, the fold change permeability was 0.9 (inactive). With `CC(/C=C/c1cccc(Oc2ccc(F)cc2)c1)N(O)C(N)=O` (centres undefined), the fold change permeability is 1.1 (inactive). For `CC(C)NC[C@H](O)c1ccc(O)c(O)c1`, the fold change permeability is 1.2 (inactive) and 1.8 (active).

As for `O=c1c(O)c(-c2ccc(O)c(O)c2)oc2cc(O)cc(O)c12`, the fold change permeability was 0.9 (inactive).

Regarding `CCC(=O)OCC(=O)[C@@]1(OC(=O)CC)[C@H](C)C[C@H]2[C@H]3[C@H]([C@@H](O)C[C@@]21C)[C@@]1(C)C=CC(=O)C=C1C[C@H]3Cl`, the fold change permeability is 1.5 (active). The same measure for `O=c1[nH]c(=O)c2nc3ccccc3nc2[nH]1`: 1.3 (active).

Regarding `O=C(O)CP(=O)(O)O`, the fold change permeability was 1 (inactive). For the molecule `Cc1ccc(S(=O)(=O)N[C@@H](Cc2ccccc2)C(=O)CCl)cc1`, the fold change permeability was 1.8 (active). `N#C/C(=C1/SC[C@@H](c2ccc(Cl)cc2Cl)S1)n1ccnc1`: the fold change permeability was 1.6 (active). The same measure for `OC[C@H]1O[C@H]([S-])[C@H](O)[C@@H](O)[C@@H]1O.[Au+]`: 1.5 (active); for `CN1CCc2cccc3c2[C@H]1Cc1ccc(O)c(O)c1-3`: 1 (inactive). On to `C=Cc1c(C)c2cc3[nH]c(cc4nc(cc5nc(cc1[nH]2)C(C)=C5CCC(=O)O)C(CCC(=O)O)=C4C)c(C)c3C=C`, for which the fold change permeability is 1 (inactive). Under `CN1C(=O)c2sccc2N(C)c2nc(Nc3ccc(S(N)(=O)=O)cc3)ncc21` stands 1.8 (active); under `O=C1c2c(O)ccc(O)c2C(=O)c2c(NCCNCCO)ccc(NCCNCCO)c21`, 0.8 (inactive). Under `C=C1C[C@H]2[C@@H]3CCC4=CC(=O)CC[C@@H]4[C@H]3CC[C@]2(C)[C@@]1(OC(C)=O)C(C)=O` stands 1.1 (inactive); under `C/C(O)=C(\C#N)C(=O)Nc1ccc(C(F)(F)F)cc1`, 1.2 (inactive); under `NC/C=C\C(=O)O`, 1.2 (inactive).

`CN(C)C/C=C(/c1ccc(Br)cc1)c1cccnc1`: the fold change permeability was 1.7 (active).

Turning to `Clc1ccc(Cn2c(CN3CCCC3)nc3ccccc32)cc1`, the fold change permeability is 1.2 (inactive). In the case of `CCCNC(=O)Nc1ccc(Oc2ncnc3cc(OC)c(OC)cc23)cc1Cl`, the fold change permeability was 1.1 (inactive). As to `O=C(NCCO)c1cccc(-c2cc(Nc3ccc(OC(F)(F)F)cc3)ncn2)c1`, the fold change permeability is 1.4 (active). Under `O=C(OCCN1CCOCC1)C1(c2ccccc2)CCCCC1` stands 1 (inactive). For `OCCN1CCN(CCCN2c3ccccc3Sc3ccc(Cl)cc32)CC1`, the fold change permeability is 1.2 (inactive). Turning to `CC(C)(C)c1ccc(/C=C/C(=O)Nc2ccc3c(c2)OCCO3)cc1`, the fold change permeability is 2 (active). For `O=C(O)c1cc2cc(Cc3cccnc3)ccc2o1`, the fold change permeability is 0.8 (inactive). Under `NCCCCN=C(N)N` stands 1.3 (active); under `CC1=C(C(=O)Nc2ccc3[nH]ncc3c2)C(c2ccc(F)cc2)NC(=O)N1` (centres undefined), 1.2 (inactive). For `CO/N=C(\C(=O)N[C@@H]1C(=O)N2C(C(=O)O)=C(COC(C)=O)CS[C@H]12)c1csc(N)n1` (stereo in doubt), the fold change permeability is 0.8 (inactive). In the case of `Fc1ccc(CN(C2=NCCN2)c2c(Cl)cccc2Cl)cc1`, the fold change permeability was 1.1 (inactive). The same measure for `c1ccc2c(c1)CCC[C@H]2Nc1nc2ccccc2[nH]1`: 1.3 (active); for `Clc1ccc2nsnc2c1NC1=NCCN1`: 1.9 (active); for `O=C(Nc1cccc(C(=O)Nc2ccc(S(=O)(=O)O)c3cc(S(=O)(=O)O)cc(S(=O)(=O)O)c23)c1)Nc1cccc(C(=O)Nc2ccc(S(=O)(=O)O)c3cc(S(=O)(=O)O)cc(S(=O)(=O)O)c23)c1`: 0.9 (inactive).

Regarding `CCCCn1c(-c2ccccc2)nc(-c2ccccc2)c1CN(Cc1ccc2c(c1)OCO2)Cc1ccc2c(c1)OCO2`, the fold change permeability is 1.3 (active).

Regarding `CCC(C)N(C)C(=O)c1cc2ccccc2c(-c2ccccc2Cl)n1` (centres undefined), the fold change permeability was 0.9 (inactive). In the case of `NC(=O)OCC(COC(N)=O)c1ccccc1`, the fold change permeability is 0.8 (inactive). Under `Cc1ccc(C2Nc3ccccc3C(=O)N2c2ccccc2)s1` (centres undefined) stands 1.3 (active). The same measure for `COc1cc2nc(N3CCN(C(=O)c4ccco4)CC3)nc(N)c2cc1OC`: 1 (inactive).
